# Compounds with a hit are over-represented: about 14% of the library has one in this group of screens.
# Pf growth 48h: inhibits P. falciparum growth in the first generation, 48 h | P. falciparum luciferase growth in erythrocytes, 48 h | Potency, µM (doses to about 28.7 µM), for the others: top-dose activity change, negative = inhibition, most hits filed as inhibitors | 310,000 compounds, 5.9% hits | AID 504832; further: potency means the concentration at half of the fitted maximal effect
#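 First compound was added to culture medium, then infected red cells at 0.1% parasitemia and 2% hematocrit (final). After incubation at 37 C under 5% CO2, luciferase detection reagent was dispensed and light output recorded.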
# HCMV inh: inhibitors of human cytomegalovirus; HFF cells, HCMV-luciferase reporter, 72 h; stronger effect = lower value; activity change, negative = inhibition, % at 57.5 µM; 410,000 compounds, 4.5% hits; AID 1259415; in the data active means activity change below about -60%; inconclusive means no clear call, values can overlap the other calls; inactive means above about -39%
#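 Human foreskin fibroblasts infected with luciferase-reporter HCMV at MOI 1 PFU/cell, compounds at two doses. Luciferase measured 72 h post infection; normalized to buffer-only basal and Salinomycin (10uM) controls.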
# FBPA Giardia inh: blocks Giardia fructose-bisphosphate aldolase activity | A8B2U2 | purified Giardia FBPA | Potency, µM (titrated, usually from 59.6 µM), for inactives: at the top dose activity, negative = inhibition, usual class: inhibitors | 290,000 compounds, 0.71% hits | AID 2451; further: potency means the concentration at half of the fitted maximal effect; nearly all actives have a fitted effect of over 55% in size
# Target sequence (A8B2U2 whole entry, looked up): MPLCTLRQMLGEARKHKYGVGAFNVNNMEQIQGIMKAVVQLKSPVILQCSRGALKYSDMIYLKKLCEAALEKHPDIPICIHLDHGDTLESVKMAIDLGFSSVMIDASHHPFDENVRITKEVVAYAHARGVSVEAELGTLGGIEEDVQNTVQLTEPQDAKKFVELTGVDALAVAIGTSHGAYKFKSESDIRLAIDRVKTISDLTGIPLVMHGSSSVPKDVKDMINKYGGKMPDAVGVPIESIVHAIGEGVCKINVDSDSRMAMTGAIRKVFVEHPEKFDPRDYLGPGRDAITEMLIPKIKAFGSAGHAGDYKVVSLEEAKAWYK
#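 40 nM FBPA preincubated 10 min at RT with compound (up to 57.5 uM final), then substrate plus GAPDH/TPI/NAD/arsenate coupling and diaphorase/resazurin added. Fluorescence read after 20 min at RT, 525/598 nm.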
# Sm TGR inh: inhibitors of Schistosoma mansoni thioredoxin glutathione reductase; purified TGR, DTNB reduction, TNB absorbance 405 nm; AID 485364; Q962Y6; Potency, µM (top dose mostly 114 µM), without a hit: at the top dose activity change, negative = inhibition, usual class: inhibitors; 360,000 compounds, 3% hits; further: potency means the concentration at half of the fitted maximal effect; nearly all actives have a fitted effect of over 60% in size
#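 TGR 20 nM + NADPH 100 uM (dispensed conc.), cpd preinc 15 min RT; start with NADPH (500 uM addition) then DTNB (15 mM addition). Kinetic TNB absorbance, 405 nm filter. Four-parameter Hill fit across titration.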
# Pf growth 96h: P. falciparum growth inhibition at 96 hours; P. falciparum luciferase reporter growth, 96 h; Potency, µM (top dose mostly 28.7 µM), inactives show at the highest dose activity change, negative = inhibition, hits mostly inhibitors; 320,000 compounds, 6.9% hits; further: potency means the concentration at half of the fitted maximal effect
#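 P. falciparum expressing integrated firefly luciferase grown in erythrocytes (2% hematocrit, 0.05% parasitemia final) with compounds for 96 hours at 37 C, 5% CO2. Growth inhibition read as loss of luminescence after adding luciferase detection reagent.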
# * hit, by the source's call; ? = inconclusive; · = no result given; [ ] = dose if it differs, or a comment. Unless noted, the call rests on the fitted dose curve; in most records, active means well fitted curve in the direction sought with a large enough effect; inconclusive means small, poorly fitted or top-dose-only effect, or another doubt; inactive means no such curve, though single readings can be large; an effect the other way counts as inactive or inconclusive. On the % scale 0 is the no-effect control and ±100 the full control effect.
SMILES,Pf growth 48h,HCMV inh,FBPA Giardia inh,Sm TGR inh,Pf growth 96h
CCCSc1cc(N2CCOCC2)nc(-c2ccccc2Cl)n1,·,-18.9,-1.1%,-6.7%,11.7µM*
CC(=O)N1CCOc2ccc(S(=O)(=O)NCCc3ccc(Cl)cc3)cc21,2.4%,?,-9.6%,-4.3%,25.5%
O=C(O)c1ccc(-c2ccc3cc(C45CC6CC(CC(C6)C4)C5)c(O)cc3c2)cc1,·,·,-29.8%,·,·
CN(Cc1ccccc1)C(=O)c1ccc(NC(=O)Cc2cccc(NC(=O)C3CCCN(C(=O)CCc4ccccc4)C3)c2)cc1 (stereo unspecified),3.7µM*,-68.4*,·,1.4%,1.47µM*
O=C(CSc1nc2ccccc2c(=O)n1Cc1ccco1)c1ccccc1,-18.9%,-69.1*,5.5%,-14.6%,-0.1%
CCOC(=O)C1CCCN(C(=O)C2CCN(S(=O)(=O)c3c(C)noc3/C=C/c3ccc(C)cc3)CC2)C1 (stereo unspecified),·,11.8,·,0.7%,·
CC(=O)c1sc(NC(=O)C2CCN(c3ncnc4sc(C)c(C)c34)CC2)nc1-c1ccccc1,9.28µM*,-19.3,·,0.0%,?
CC(=O)Nc1c2c(nn1-c1ccccc1C)CS(=O)(=O)C2,37.2%,27.1,5.0%,-32.7%,19.7%
O=C(CSc1n[nH]c(-c2ccco2)n1)Nc1ccccc1Cl,4.6%,-32.7,-22.1%,-6.3%,-10.7%
Clc1ccc(OCCSc2nnnn2C2CCCCC2)cc1,19.3%,27.7,1.3%,1.0%,·
CCC/C=C(\CCC)C(NS(C)(=O)=O)c1ccccc1 (stereo unspecified),·,·,3.7%,·,·
CCN(CC)S(=O)(=O)c1ccc(-c2nnco2)cc1,-26.0%,23.9,4.6%,10.0%,13.1µM*
CCN(c1ccccc1)S(=O)(=O)c1ccc(C(=O)Nc2ncccc2O)cc1,?,-32.3,·,7.7%,5.86µM*
CCC(C)NS(=O)(=O)c1ccc(NC(=O)C2CCN(C(=O)c3ccco3)CC2)cc1 (stereo unspecified),-4.1%,12.8,5.0%,-6.6%,-1.2%
CC(C)(CNC(=O)c1ccc(S(=O)(=O)Nc2ccccc2F)cc1)N1CCOCC1,-13.4%,-27.7,·,6.0%,16.1%
CCC1CCc2c(c3ccccc3[nH]c2=O)O1 (stereo unspecified),30.2%,-13.6,1.7%,-15.6%,129.2%
CC(C)c1ccc(C(C)NC(=S)NC2CCCCC2)cc1 (stereo unspecified),11.7µM*,-88.7*,4.9%,7.1%,3.9%
CC(C)c1ccc(/C=N/Nc2ccc(C(=O)O)cc2)cc1,43.2%,-63.5*,6.4%,-22.3%,-22.6%
Cc1ccc(S(=O)(=O)OC[C@@H]2CN3[C@H](c4ccc(Br)cc4)[C@H](C)CC[C@H]3C(=O)O2)cc1,·,·,-4.9%[12.9 µM],·,·
Cc1cc(C)n(CCc2nc3c4ccccc4nc(N4CCN(c5ccccc5)CC4)n3n2)n1,·,3.6,·,-0.3%,·
O=c1c2ncn([C@@H]3O[C@@H]4COP(=O)(O)O[C@H]4[C@H]3O)c2nc2[nH]c(-c3ccccc3)cn12,·,·,-1.3%,·,·
OC(CN(Cc1ccccc1)Cc1ccccc1)c1ccccc1 (stereo unspecified),·,8.4,·,·,·
Nc1sccc1C(=O)c1ccccc1,13.0%,-37.4,-21.6%,20µM*,4.4%
NC(=O)CCn1ccc2ccccc21,-9.0%,-18.2,2.9%,1.6%,38.7%
CC(C)(C)C(=O)Nc1nnc([C@H]2C[C@H](O)[C@@H](CO)O2)s1,·,0.4,·,·,·
SMILES,Pf growth 48h,HCMV inh,FBPA Giardia inh,Sm TGR inh,Pf growth 96h
Cc1ccccc1S(=O)(=O)N(C)C[C@@H]1OCc2cn(nn2)CCCC(=O)N([C@@H](C)CO)C[C@H]1C,·,4.8,·,·,·
COc1cc(C2C3=C(CC(C)(C)CC3=O)NC3=C2C(=O)c2ccccc23)ccc1O (stereo unspecified),?,-25.9,-7.7%,-11.6%,8.9%
CSC(=Nc1ccccc1)C(C#N)c1nc2ccccc2[nH]1 (stereo unspecified),?,-29.7,-15.3%,-2.5%,?
Cc1cccc(OCCN2C(=O)C(=O)c3cccc(C)c32)c1,-16.2%,-31.1,6.2%,-8.6%,8.9%
CCSc1cc(C2C(C#N)=C(N)OC(C)=C2C(=O)OC)c(C)o1 (stereo unspecified),?,-3.2,?,25.1µM*,·
O=C(O)CCc1ccc(-c2ccc(Br)cc2)n1NC(=O)c1ccc([N+](=O)[O-])cc1,18.4%,?,4.4%,44.7µM*,23.6%
CCc1nn(-c2ccccc2)c2nc(-c3ccccc3OC)c3cc(OC)c(OC)cc3c12,·,-9.5,·,-4.2%,·
O=C(Nc1ccc(-c2nc3ccccc3o2)c(O)c1)c1ccccc1,·,39.1,·,13.4%,·
O=C1C=C(c2ccccc2)C[C@H](c2cccs2)[C@H]1n1cnc([N+](=O)[O-])c1,13.1µM*,25.0,-6.8%,-13.1%,?
Cc1onc(-c2ccccc2Cl)c1C(=O)NC(=S)Nc1ccc(C(C)(C)C)cc1,?,9.0,-4.7%,5.3%,6.57µM*
COc1ccc(-c2nc(CS(=O)CC(=O)NCc3ccccc3Cl)c(C)o2)cc1OC (stereo unspecified),·,-7.8,·,-21.0%,·
CC(=O)Nc1ccc(NC(=O)Cc2sc(-c3cccnc3)nc2-c2ccc(C)cc2)cc1,-12.7%,-24.7,0.1%,·,-19.9%
CC1O[C@@H](O[C@H]2C(Oc3cc(O)c4c(c3)OC(c3ccc(O)cc3)CC4=O)OC(CO)C(O)C2O)C(O)C(O)C1O (stereo partly specified),·,·,-1.2%,·,·
COc1ccc2c(c1OC)C(=O)O[C@H]2[C@H]1c2cc3c(cc2CCN1C)OCO3,·,·,-5.6%[21.7 µM],·,·
N=c1c(C(=O)NCc2ccco2)cc2c(=O)n3ccccc3nc2n1CCc1ccccc1,0.928µM*,?,-16.4%,-14.7%,·
NS(=O)(=O)c1ccc(CCNc2ccnc3cc(Cl)ccc23)cc1,11.7µM*,-39.9,-2.3%,4.6%,9.7%
C[C@H]1C[C@@H]2[C@H]3CCC4=CC(=O)C=C[C@@]4(C)[C@@]3(Cl)[C@@H](O)C[C@]2(C)[C@]1(OC(=O)c1ccco1)C(=O)CCl,4.55µM*,·,-0.7%[21.7 µM],·,2.03µM*
Cc1nc2ccccc2c(N)c1C(=O)/C=C/c1ccccc1,5.86µM*,-98.5*,1.5%,0.0%,?
FC(F)(F)COc1cc(-c2nnc(SCc3ccccc3)n2Cc2ccco2)cc(OCC(F)(F)F)n1,6.57µM*,0.6,-5.6%,-3.4%,11.7µM*
CC(C)Cc1nc(N2CCOCC2)c(C#N)c2c1COC(C)(C)C2,10.4µM*,30.8,2.9%,-2.3%,·
Cc1cccc(-n2c3nc(=O)[nH]c(=O)c-3cc3cc([N+](=O)[O-])ccc32)c1,9.4%,-66.1*,-18.6%,-15.9%,-20.2%
CN1CCN(C2Cc3ccccc3Sc3ccc(S)cc32)CC1 (stereo unspecified),·,·,-0.5%,·,·
CCOC(=O)c1ccc(N/C(=N\S(=O)(=O)c2ccc(F)cc2F)c2ccccc2)cc1,?,22.6,0.8%,-2.8%,6.57µM*
COc1cc(Br)c(/C=C/c2ccc3cccc(O)c3n2)cc1OC,2.62µM*,-86.7*,10.4%,3.3%,2.08µM*
